The campaign covered roughly 75,000 compounds. About 5,700 (7.6%) were called active. Another 7% or so got no clear call; they are omitted. For the sample, actives were picked, then their nearest neighbours and some compounds at random. A number with no mark means an inactive call. The call rests on the fitted dose curve; in most records, active means well fitted inhibition curve with a large enough effect; inconclusive means small, poorly fitted or top-dose-only effect; inactive means no such curve, though single readings can be large or run the other way.
biological target: 3-hydroxyacyl-CoA dehydrogenase type-2 (Homo sapiens) (UniProt Q99714); assay: qHTS Assay for Inhibitors of HSD17B4, hydroxysteroid (17-beta) dehydrogenase 4; conditions: recombinant HSD17B10, NADH fluorescence kinetic; series mostly up to 57.1 µM; activity change, negative = inhibition: at the top concentration; further: nearly all actives have a fitted effect of over 70% in size
Excerpt: Assay Overview: NIH Molecular Libraries Screening Centers Network [MLSCN] NIH Chemical Genomics Center [NCGC] Structural Genomics Consortium [SGC] Grant number: None HADH2: Hydroxyacyl-Coenzyme A dehydrogenase, type II, was supplied by researchers at the Structural Genomics Consortium, Oxford University lab (PI Udo Oppermann). The mitochondrial enzyme 17-hydroxysteroid dehydrogenase type 10 (HSD17-10) previously classified as type II hydroxyacyl-CoA dehydrogenase (HADH2) catalyzes the NAD+ dependent oxidation of a variety of substrates including acyl-CoAs, androgens and neurosteroids as well as bile acids(Shafqat N, Marschall HU, Filling C, et al. Biochemical Journal. 2003;376(Pt 1):49-60). […] The enzyme was produced by E.coli fermentation as His-tagged recombinant for the purpose of X-ray structure determination, and had been mass-spectrometry characterized. Inhibition of HADH2 activity was screened by utilizing beta-hydroxybutyryl coenzyme A as an electron donor and NAD+ as an electron acceptor/cofactor. An increase in the fluorescence intensity due to conversion of NAD+ to NADH was used to measure the enzyme activity.
Assay Protocol: Buffer: 100 mM Tris-HCl pH 9.0, containing 0.01 % Tween-20. Reagents/Controls: Buffer in columns 3 and 4 as negative control (no enzyme). Substrate/cofactor solution: 1 mM NAD+ and 90 uM beta-hydroxybutyryl coenzyme A (Sigma-Aldrich, St. Louis, MO) final concentrations dispensed throughout the plate. Enzyme: 20 nM HADH2 final concentration in columns 1, 2, 5-48. Column 1 is neutral (100% activity). Column 2 contained titration of apomorphine (Sigma-Aldrich, A 4393, PubChem CID 2215, top concentration 500 uM, then 1:2 dilution in duplicate) Assay Steps: Three uL of enzyme were dispensed to 1536-well Greiner black solid bottom plates. Compounds and controls (23 nL) were transferred via Kalypsys PinTool. The plates were incubated for 15 min at room temperature, and then 1 uL of substrate/cofactor solution was added to start the reaction. The plates were immediately transferred to and read every 30 seconds for 4 min on ViewLux High-throughput CCD imager (Perkin-Elmer) using 360 nm excitation and 450 nm emission fluorescence protocol. The fluorescence intensity difference between the last and the first time points was used to compute reaction progress.
On the % scale 0 is the no-effect control and ±100 the full control effect; potency means the concentration at half of the fitted maximal effect.

In order of falling “activity change, negative = inhibition” value:
1. CC/C(=N\O)C(C)(C)/[N+]([O-])=C/c1ccc(Br)cc1  15.6%
2. CC(C(=O)Nc1ccccc1-c1ccccc1)N1CCOCC1 (stereo not given)  12.3%
3. CC(C)n1c(C(O)c2ccccc2)nc2ccccc21 (stereo not given)  12.2%
4. O=C(Nc1ccncc1)c1cc2ccccc2o1  10.3%
5. Cc1ccc(S(=O)(=O)N2CCC(C(=O)OCC(=O)N3CC(=O)Nc4ccccc43)CC2)cc1  9.91%
6. CC1CCN(c2nc3c(c(=O)[nH]c(=O)n3C)n2CCCc2ccccc2)CC1  8.8%
7. O=C(OCC(=O)c1cccs1)C1=COCCO1  8.65%
8. O=C(NCc1ccccn1)Nc1ccc(F)cc1  7.82%
9. CC(Sc1nc2ccccc2c(=O)n1Cc1ccco1)C(=O)c1ccccc1 (stereo not given)  7.76%
10. Cc1ccc(N2C(=O)c3oc4ccccc4c(=O)c3C2c2cccnc2)nc1 (stereo not given)  5.96%
11. N#Cc1c(NC(=O)CCCN2C(=O)c3ccccc3C2=O)oc(-c2ccccc2)c1-c1ccccc1  5.71%
12. CCOC(=O)C1=C(O)CSC1=Nc1cccc(Cl)c1  5.61%
13. CNC(=O)C1(C)C=CC2(CCCCC2)N1C(C)=O (stereo not given)  5.61%
14. Cn1cccc1Cc1nnc(SCC(=O)NCCc2ccccc2)n1-c1ccc(F)cc1  3.88%
15. C[N+](C)(C)CCCCCNCC12CC3CC(CC(C3)C1)C2  3.87%
16. CCOC(=O)c1cc2n(c1C)-c1ccccc1C2=O  3.78%
17. COC(=O)CNS(=O)(=O)c1ccc(Cc2ccc(S(=O)(=O)NCC(=O)OC)cc2)cc1  3.44%
18. COc1ccc(N)c(OC)c1  3.29%
19. CC(=O)OCC(COC(C)=O)OC(C)=O  3.21%
20. NC(=NC(=O)c1ccccc1)C1=C(O)CCC1=O  2.94%
21. Cc1nc2ccccc2c(=O)n1CCCn1ccnc1  2.75%
22. O=C(O)C(O)[C@@](O)(Cc1ccc(O)cc1)C(=O)O (stereo not given in full)  -0.363%
23. CCCn1c(C(O)c2cc(OC)ccc2OC)nc2ccccc21 (stereo not given)  -0.382%
24. Cc1cc(=O)oc(C)c1C(=O)Nc1cnc2ccccc2c1  -0.842%
25. CCC1(C)CC(=O)NC1=O (stereo not given)  -1.08%
26. CC1Cn2c(nnc2-c2cccs2)S1 (stereo not given)  -1.46%
27. Nc1cc(=O)nc(SCc2ccccc2)n1Cc1ccco1  -1.73%
28. Cc1ccc(C(CC(=O)O)Nc2nc(N3CCCCC3)nc(N3CCCCC3)n2)cc1 (stereo not given)  -1.92%
29. O=C(CCSCCc1ccccn1)Nc1nccs1  -2.41%
30. Nc1ncc(-c2cc3ccccc3oc2=O)s1  -2.43%
31. O=C(NCc1ccccn1)c1c(O)c2c([nH]c1=O)CCCC2  -2.63%
32. COc1cccc2sc(Nc3nc(C)c(C(C)=O)s3)nc12  -6.55%
33. Brc1cc(Br)c(Oc2cc(Br)c(Br)cc2Br)cc1Br  -9.08%
34. CCOC(=O)c1cnc(-n2nc(C)cc2C)nc1-n1nc(C)cc1C  -10.5%
35. COc1ccccc1NC(=O)CSc1nc2sc(C)c(C)c2c(=O)n1Cc1ccco1  -11.5%
36. CCOC(=O)CSc1nnc(CNc2ccc(F)cc2)o1  -11.8%
37. COc1ccc(CCn2c(-c3ccco3)nc3nc4ccccc4nc32)cc1OC  -12.8%
38. Cc1ccc2nc(-c3ccccc3)cc(C(=O)O)c2c1  -22.3%
39. CSc1cccc(NC(=O)CSc2ccccc2)c1  -27.3%
40. Cn1c(COc2ccc(Cl)cc2)nc2ccccc2c1=O  -28.2%
41. N#Cc1c(NC(=O)CSc2nc3ccccc3c(=O)n2Cc2ccco2)sc2c1CCCC2  -28.8%

`CCOC(=O)c1cc(-c2ccc(Cl)s2)nc2c1c(C)nn2C` was tested, and the Potency was 31.6 µM (active).
`COCCn1c(-c2ccc(OC)c(OC)c2)nc2ccccc21` was tested, and the Potency was 25.1 µM (active).
In the case of `Cc1nc2c(c(=O)n1Cc1ccco1)c1nc3ccccc3nc1n2Cc1ccccc1`, the Potency is reported as 25.1 µM (active).
`COCCCn1c2nc3ccccc3nc2c2c(=O)n(Cc3ccc(Cl)cc3)c(C)nc21` was tested, and the Potency was 2 µM (active).
With `Cc1ccc(Cn2c(C)nc3c(c2=O)c2nc4ccccc4nc2n3Cc2ccco2)cc1` the Potency was 25.1 µM (active).
`CCS(=O)(=O)N(C)[C@@H]1c2cc(C#N)ccc2OC(C)(C)[C@H]1O` was tested, and the Potency was “inactive”.
In the case of `Cc1ccc(NC(=O)c2cc(-c3ccc(C)o3)nc3ccccc23)nc1`, the Potency is reported as 31.6 µM (active).
`CC(Nc1nc(N2CCCC2)nc2ccccc12)c1ccccc1` (stereo not given) was tested, and the Potency was 31.6 µM (active).
With `O=C(NCc1ccccn1)c1cc2ccccc2oc1=O` the Potency was 31.6 µM (active).
`O=C(NCc1ccccn1)c1cnc2sccn2c1=O` was tested, and the Potency was 25.1 µM (active).
In the case of `O=C(Oc1cccnc1)c1cc2ccccc2oc1=O`, the Potency is reported as 25.1 µM (active).
For `CCOC(=O)c1cnc2sccn2c1=O`, the Potency was 25.1 µM (active).
For `CC(C(=O)N1CCOCC1)N1c2cccc3cccc(c23)S1(=O)=O` (stereo not given), the Potency was 31.6 µM (active).

`OCCCNCc1ccccn1` gave an activity change, negative = inhibition of -1.43% [at 11.4 µM].

— PubChem BioAssay AID893 (National Center for Advancing Translational Sciences (NCATS), 2007)
